# A selection: hits, their analogues and other compounds. The true share with any hit is near 14%.
# Shiga toxin inh: A qHTS for Small Molecule Inhibitors of Shiga Toxin; Vero cells, Shiga toxin protein synthesis inhibition reporter; inhibition, % at 38.7 µM; 9.2% of 290,000 active; in the data active = inhibition mostly above about 28%, no sharp cut-off; inactive = mostly below about 43%; also: 0% is about no effect
# Giardia FBPA inh: qHTS Assay for Inhibitors of Fructose-1,6-bisphosphate Aldolase from Giardia Lamblia; AID 2451, 2010; A8B2U2; 0.71% of 290,000 active; Potency, µM (series often up to 59.6 µM), inactives show at the top dose activity, negative = inhibition, actives largely listed as inhibitors; purified Giardia FBPA; also: potency is read from the fitted curve at half-maximal effect; % is scaled to controls: 0 for no effect and ±100 for the full control effect; nearly all actives have a fitted effect of over 55% in size
# Target sequence (A8B2U2 whole entry, looked up): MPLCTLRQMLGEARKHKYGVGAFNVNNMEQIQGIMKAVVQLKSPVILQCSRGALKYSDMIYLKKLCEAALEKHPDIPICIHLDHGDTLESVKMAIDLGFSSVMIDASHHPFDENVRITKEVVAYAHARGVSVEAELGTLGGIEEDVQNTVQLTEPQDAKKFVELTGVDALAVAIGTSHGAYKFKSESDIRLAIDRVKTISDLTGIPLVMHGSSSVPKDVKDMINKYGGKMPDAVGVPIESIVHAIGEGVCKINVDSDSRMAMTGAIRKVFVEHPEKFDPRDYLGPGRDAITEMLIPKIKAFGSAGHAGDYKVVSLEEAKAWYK
#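 Giardia FBPA (40 nM reagent) was preincubated 10 min at RT with compound (up to 57.5 uM final), then substrate plus GAPDH/TPI/NAD/arsenate coupling system with diaphorase/resazurin was added; resorufin fluorescence (525/598 nm) was read after 20 min.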
# LmPK inh: qHTS Assay for Inhibitors of Leishmania Mexicana Pyruvate Kinase (LmPK); purified LmPK, Kinase-Glo ATP luminescence, 1 h; Potency, µM (series often up to 57.5 µM), for the others: at the top dose activity change, negative = inhibition, actives largely listed as inhibitors; 0.37% of 290,000 active; Q27686; AID 1721, 2009; also: potency is read from the fitted curve at half-maximal effect; % is scaled to controls: 0 for no effect and ±100 for the full control effect
#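 0.1 nM LmPK, 0.5 mM PEP, 0.1 mM ADP; 50 mM imidazole pH 7.2, 7 mM MgCl2, 50 mM KCl; 1 h RT. Kinase-Glo luminescence readout, normalized to no-enzyme (full inhibition) and uninhibited wells.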
# NS1 function inh: qHTS Assay for Inhibitors of Influenza NS1 Protein Function; Potency, µM (highest dose often 46.1 µM), without a hit: at the top dose activity, positive = more growth; 0.4% of 270,000 active; calls by dose curve; also: potency is read from the fitted curve at half-maximal effect; actives are rising curves; nearly all actives have a fitted effect of over 50% in size
#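 Growth recovery, yeast-based: influenza A NS1 expressed in S. cerevisiae causes slow growth, and suppressors are detected by OD600. The parent strain without NS1 is used as positive control.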
# Cycloheximide cs: Cycloheximide Counterscreen for Small Molecule Inhibitors of Shiga Toxin; cell reporter, cycloheximide protein synthesis inhibition counterscreen; max response, %; 12% of 300,000 active; in the data active = max response mostly above about 13%, no sharp cut-off; inactive = mostly below about 14%; also: read at 38.3 µM for the half of the compounds with a filed dose; 0% is about no effect
# * = called active by the depositor; ? = inconclusive; . = not tested or not shown; + = active, no number; [ ] = dose if it differs, or a comment. Unless noted, calls follow the shape of the dose curve; as a rule, active = well fitted curve in the direction sought with a large enough effect; inconclusive = small, poorly fitted or top-dose-only effect, or another doubt; inactive = no such curve, though single readings can be large; an effect the other way counts as inactive or inconclusive.
SMILES,Shiga toxin inh,Giardia FBPA inh,LmPK inh,NS1 function inh,Cycloheximide cs
CC1(C)CCc2cc(-c3ccnc(=S)[nH]3)ccc2O1,53*,15%,1%,3%,42*
Cc1cc(/C=C2\SC(=S)NC2=O)c(C)n1C,-7,-18%,-19%,-106%,-3
Cc1ccc(N(C(=O)c2csnn2)C(C(=O)NCc2ccccc2)c2cccnc2)cc1 (stereo not given),-7,6%,-5%,7%,4
CN(C)C(=O)COC(=O)c1ccccc1Nc1ccc(SC(F)F)cc1,89,-15%,-3%,-27%,32*
Cc1ccc(CNC(=O)NC2CCCCC2)cc1,55*,4%,2%,0%,16*
CCC(NC(C)C)C(O)c1ccc(O)c(O)c1 (stereo not given),16,2.8µM*,-16%,0%,-2
Cn1c(N/N=C/c2c[nH]c3ccccc23)nc2ccccc21,167*,3%,0%,-2%,45*
CCCc1nc2c(ccc3ccccc32)cc1CC,-10,0%,1%,6%,9
COc1cccc(CN2CCNC(=O)C2CC(=O)N(C)C2CCOCC2)c1 (stereo not given),-6,-1%,6%,0%,2
Cc1cc(C)c(N=Cc2c(O)c3ccccc3oc2=O)c(C)c1,.,7%,32%,-13%,15*
Cc1ccc(N2C(=O)c3ccc(N)cc3C2=O)cc1,67*,2%,-7%,-11%,30*
Cn1cccc1Cc1nnc(SCC(=O)Nc2cccc(F)c2)n1CCc1ccccc1,8,3%,-2%,?,-2
N#Cc1cc2c(nc1SCC(=O)N1CCCCC1)CCCC2,28,9%,-12%,-5%,17*
CCC(=O)Oc1ccc(-c2cnc3ccccc3n2)cc1,60,-3%,-28%,-43%,32*
N#Cc1ccc(C(=O)Nc2cccc3ncccc23)c(F)c1,-6,1%,1%,9%,-2
CCOc1cc(-c2nc(-c3ccccc3OC)no2)cc(OCC)c1OCC,-10,-2%,-3%,-19%,-4
Cc1cccc(C(=O)c2c(N)sc3c2CCC(C)C3)c1 (stereo not given),126*,-13%,4%,6%,59*
CCc1ccc(NC(=O)CSc2nnc(CNC(=O)c3cccs3)o2)cc1,-10,.,-5%,-9%,1
COc1ccc(/C=C/C(=O)Nc2ccccc2C)cc1S(=O)(=O)N1CCOCC1,66*,-8%,1%,-6%,62*
Cc1[nH]c2ccccc2c1/C=N/Nc1ccc(F)cc1F,30*,-12%,-2%,1%,31*
CCCCCOC(=O)c1ccc(OC(=O)c2cncc(Br)c2)cc1,27,1%,2%,-9%,21*
COc1ccccc1CN1CC(C(=O)NCc2c(F)ccc(C)c2F)CCC1=O (stereo not given),82*,.,3%,12%,47*
C=CCC(=O)NC(C)c1cnn(-c2ccccc2C)c1C (stereo not given),4,2%,3%,4%,11
C/C(=N\Nc1nc2ccccc2[nH]1)c1ccc([N+](=O)[O-])cc1,-8,0%,?,?,7
Cc1cccc(N=Nc2c(C)nn(-c3ccccc3)c2N)c1C,72*,1%,5%,-5%,77*
SMILES,Shiga toxin inh,Giardia FBPA inh,LmPK inh,NS1 function inh,Cycloheximide cs
CCOc1ccc(Nc2nc(N3CCOCC3)nc(N3CCOCC3)n2)cc1,-3,5%,-3%,-10%,-2
COc1ccc(CNc2ccccc2)cc1Br,15,0%,-3%,-3%,11
COc1ccc(CNC(=O)C(=O)NCC2OCCN2S(=O)(=O)c2ccc(F)cc2)cc1 (stereo not given),32*,.,-9%,-11%,28*
CCC1(c2ccccc2)NC(=S)N(c2ccc(C)c(C)c2)N1 (stereo not given),36*,6%,?,2%,40*
Cc1ccccc1CS(=O)(=O)c1nnc([C@H](CC(C)C)NC(=O)OC(C)(C)C)o1,30,5%,5%,-180%,21
CNC1C(O)[C@@H]2OC(O[C@@H]3C(O)C(O)C(N)C[C@H]3N)C(N)C[C@H]2O[C@H]1O[C@@H]1OC(CO)C(N)C(O)C1O (stereo not given in full),.,8%,.,.,.
COC(=O)c1cc(NC(=O)/C=C/c2ccccc2)ccc1O,121*,-25%,2%,-8%,48*
CC(C)(C)c1ccc(C(=O)NC(=S)Nc2sc3c(c2C#N)CCC3)cc1,18*,-6%,0%,6%,12*

# Bioassay records (PubChem BioAssay)
